Most compounds without a hit are left out; they make up all but 2.3% or so of the library.
CHRM1 antagonist: human CHRM1 antagonism. inhibition, % at 3 µM. P11229. CHO-K1 hM1, Fluo-8 calcium fluorescence, ACh EC80 antagonist. 360,000 tested, 1.3% active;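 active = percent inhibition above its own plate's cutoff, namely the mean of that plate's compound wells plus 3 SD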;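 also: peak over basal fluorescence ratio during 140 s after agonist addition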
Target sequence (P11229 whole entry, looked up): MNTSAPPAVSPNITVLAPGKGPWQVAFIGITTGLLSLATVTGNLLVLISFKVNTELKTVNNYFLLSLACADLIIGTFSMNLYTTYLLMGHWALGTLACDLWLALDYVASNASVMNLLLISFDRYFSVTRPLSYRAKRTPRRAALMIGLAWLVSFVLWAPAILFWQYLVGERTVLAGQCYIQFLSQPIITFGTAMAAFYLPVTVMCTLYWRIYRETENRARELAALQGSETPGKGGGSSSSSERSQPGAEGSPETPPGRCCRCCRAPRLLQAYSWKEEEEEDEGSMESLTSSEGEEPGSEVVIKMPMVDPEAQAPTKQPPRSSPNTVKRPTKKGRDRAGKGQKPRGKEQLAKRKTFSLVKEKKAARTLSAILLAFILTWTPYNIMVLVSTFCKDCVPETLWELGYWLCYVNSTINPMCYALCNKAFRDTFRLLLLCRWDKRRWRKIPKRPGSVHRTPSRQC
CHRM1 PAM: potentiates human M1 receptor response to acetylcholine; P11229; 360,000 tested, 0.088% active; CHO-K1 hM1, Fluo-8 calcium fluorescence, ACh EC20; 0% = ACh EC20, 100% = maximal ACh; activation, % at 3 µM; in the data active = activation above about 19%, passing the limit was not always enough
M1 ag parental: nonselective activator or artifact in parental CHO-K1 cells. AID 602248. Fluo-8 calcium fluorescence; scaled to maximal ATP response, vehicle zero. activation, % at 3 µM. 360,000 tested, 0.48% active; in the data active = activation above about 15%;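 also: untransfected CHO-K1 host cells lacking M1 receptor as counterscreen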
CHO-K1 Ca antag: nonselective inhibitor or artifact in parental CHO-K1 cells; ATP-induced calcium, Fluo-8 fluorescence; inhibition, % at 3 µM; 360,000 tested, 0.6% active; AID 602250;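 active = inhibition above a per-plate cutoff, the plate's mean sample inhibition plus 3 SD, cut at about 24% in these data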
M1 PAM parental: M1 PAM counterscreen hit in parental CHO-K1 cells; activation, % at 3 µM; 360,000 tested, 0.02% active; ATP EC20, Fluo-8 calcium fluorescence; 0% at ATP EC20, 100% at ATP max;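 active = activation above the run cutoff, the mean activation of all test compounds plus 3 SD, cut at about 40% in these data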;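 also: peak over basal fluorescence ratio in a 140 s read after ATP addition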
M1 ag: activates human CHRM1 receptor; P11229; CHO-K1 hM1, Fluo-8 calcium fluorescence, agonist mode; 0% DMSO, 100% acetylcholine EC100; activation, % at 3 µM; 360,000 tested, 0.33% active;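 active = activation above the run's mean compound activation plus 3 SD, cut at about 16% in these data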;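 also: peak over basal fluorescence ratio within a 140 s kinetic read after compound addition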
A number is an active result; – = inactive.

SMILES | CHRM1 antagonist | CHRM1 PAM | M1 ag parental | CHO-K1 Ca antag | M1 PAM parental | M1 ag
COc1cc(Cl)c(CN2CCC(CO)(CCOc3ccccc3)CC2)cc1OC | – | – | – | – | – | –
O=C(O)C(CCC(C(=O)O)c1ccccc1)c1ccccc1 (stereo not given) | – | – | – | – | – | –
O=C(c1cccc(C(F)(F)F)c1)C1CCCN(Cc2cccn2-c2ccccn2)C1 (stereo not given) | 35.3 | – | – | – | – | –
CC(C)(C)OC(=O)N1CCC(c2cc(=O)n3[nH]cc(C(=O)NC4CCCC4)c3n2)CC1 | – | 26 | – | – | – | –
O=C(COC(=O)c1n[nH]c(=O)c2ccccc12)Nc1ccccc1F | – | – | – | – | – | –
COc1ccc(OC)c(S(=O)(=O)N2CCCC(C(=O)NCCN3CCOCC3)C2)c1 (stereo not given) | – | – | – | – | – | –
CN(C)CCCC(C)(O)C(C)(C)c1ccccc1 (stereo not given) | – | – | – | – | – | –
CO/N=C/c1ccc(Sc2ccccc2N)c([N+](=O)[O-])c1 | – | – | – | – | – | –
O=C(O)/C=C/c1ccc(S(=O)(=O)NCc2cccnc2)cc1 | – | – | – | – | – | –
COc1ccccc1C(=O)Nc1ccc2c(c1)nc1n2CCN(C2CCCCC2)C1 | – | – | – | – | – | –
Cc1c(N2C(=O)c3ccc4c5c(ccc(c35)C2=O)CC4)c(=O)n(-c2ccccc2)n1C | – | – | – | – | – | –
COc1ccc(COC(=O)C2=C(C)NC(=O)NC2c2ccc(OC)c(OC)c2)cc1 (stereo not given) | – | – | – | 24.2 | – | –
CC(=O)c1cn(CC(=O)Nc2ccccc2C(F)(F)F)c2ccccc12 | – | – | – | 27 | – | –
C=CCc1cc(Cl)ccc1OCCOCCNC(C)CC (stereo not given) | 38 | – | – | – | – | –
CN(C)C(CNC(=O)c1ccc(Cl)c(S(=O)(=O)N2CCCCCC2)c1)c1ccccc1 (stereo not given) | 52 | – | – | – | – | –
C[C@H](CO)N1C[C@H](C)[C@@H](CN(C)S(=O)(=O)c2ccccc2)Oc2ccc(NC(=O)CCN3CCOCC3)cc2C1=O | 35 | – | – | – | – | –
CC1=C(C(=O)N(C(C)C)C(C)C)CC(CC(=O)NCCN2CCOCC2)C(=O)N1CCCN1CCCC1=O (stereo not given) | – | – | – | 26 | – | –
CC(C)c1ccc(NC(=O)c2cc(S(=O)(=O)N3CCCC3)c[nH]2)cc1 | 35 | – | – | – | – | –
CCOC(=O)N1CCN(C(=O)c2ccc3c(=O)n(CCc4ccccc4)c(=O)[nH]c3c2)CC1 | 49 | – | – | – | – | –
O=C(Nc1ccc(Cl)cc1)c1ccc(OCC2CCCO2)cc1 (stereo not given) | – | – | 25.9 | – | – | –
CC1Sc2ccc(S(=O)(=O)N3CCC(C(=O)NCC(C)c4ccccc4)CC3)cc2NC1=O (stereo not given) | 46 | – | 15 | – | – | –
CCOC(=O)NN=C1CN(S(=O)(=O)c2ccc(C)cc2)C1 | – | – | – | – | – | –
COc1ccc(OC)c(S(=O)(=O)NCCCN2CCCC2=O)c1 | – | – | – | – | – | –
CC1(C(=O)Nc2cnc3ccccc3c2)CCN1Cc1cc2ccccc2o1 (stereo not given) | – | – | – | 34.8 | – | –
CCCCn1c(N)c(N(CCOC)C(=O)COc2ccc(Cl)cc2)c(=O)[nH]c1=O | – | – | – | – | – | –
SMILES | CHRM1 antagonist | CHRM1 PAM | M1 ag parental | CHO-K1 Ca antag | M1 PAM parental | M1 ag
CCc1ccc2oc(C(=O)Nc3nonc3CC)c(C)c2c1 | – | – | – | – | – | –
COc1ccc(NC(=O)Cn2c3ccc(OC)cc3c3nc4n(c(=O)c32)CCS4)cc1 | – | – | – | – | – | –
CCC(C)c1ccccc1N1CC(C(=O)N(C)CC(=O)Nc2cccc(F)c2)CC1=O (stereo not given) | – | – | – | – | – | –
COc1ccc(N(C)S(=O)(=O)c2cccc(C(=O)OCC(=O)c3c(N)n(C)c(=O)n(C)c3=O)c2)cc1 | 42 | – | 21 | – | – | –
O=C(c1ccccc1Cl)N1CCNCC1 | – | – | – | – | – | –
CCn1c(CNc2ccccc2Cl)nnc1SCCN1CCCCC1 | 51 | – | – | – | – | –
COc1ccc(N2CCN(CC(O)COC(c3ccccc3)c3ccccc3)CC2)cc1 (stereo not given) | – | – | – | – | – | –
O=C(CSc1n[nH]c(-c2ccc(Br)cc2)n1)N1CCOCC1 | – | – | – | – | – | –
Cc1ccc(-n2sc3cc(F)ccc3c2=O)c(C)c1 | – | – | – | – | – | 18
CC(C)Cn1c(SCC(=O)N2CCN(S(=O)(=O)c3ccccc3)CC2)nc2ccccc21 | 30 | – | – | – | – | –
CCCC(C(=O)Nc1ccc(S(=O)(=O)N2CCOCC2)cc1)c1ccccc1 (stereo not given) | – | – | 19 | – | – | 20
COCc1cc(CN2CCCC(C(=O)c3cccc(C(F)(F)F)c3)C2)ccc1OC (stereo not given) | 43.5 | – | – | – | – | –
Cc1cccc(CN2CCCC(C(=O)c3ccc4c5c(cccc35)CC4)C2)n1 (stereo not given) | 95 | – | – | – | – | –
Clc1cccc2c1Sc1ccccc1CC2N1CCNCC1 (stereo not given) | 88 | – | – | – | – | –
O=c1oc2cc(O)ccc2cc1-c1nc2ccccc2o1 | – | – | 31 | – | – | 54
Cn1c(Oc2ccc(Cl)cc2)c(C=O)c2ccccc21 | – | – | – | 27 | – | –
C/C=C/COC(=O)C1=C(C)NC(=O)NC1c1ccc2c(c1)OCO2 (stereo not given) | – | – | – | 24.5 | – | –
COc1ccc(N/N=C(\C#N)C(=N)SCc2ccccc2)cc1 | – | – | 18 | – | – | –
Cc1c(C(=O)NCc2ccc(C(C)C)cc2)sc(=O)n1Cc1ccc(S(=O)(=O)N(C)C)cc1 | 33.9 | – | – | – | – | –
O=C(C(=Cc1ccccc1)CN1CCCCC1)c1ccccc1 | 39 | – | – | – | – | –
CN(Cc1cccnc1)C(=O)c1cc(COc2ccc3c(c2)CCCC3)on1 | 63.5 | – | – | – | – | –
CCCCn1nc(C(=O)N2CCN(S(=O)(=O)c3ccccc3)CC2)c2ccccc2c1=O | – | – | – | – | – | –
COC(=O)c1ccc(COC(=O)c2ccc(SC)cc2OC)cc1 | – | – | 20 | – | – | –
CCCCc1ccc(NC(=O)CSc2nc(=O)n(CCN(CC)CC)c3c2CCCC3)cc1 | 66 | – | – | – | – | –
